HP1b chromo inh – HTS for Inhibitors of HP1-beta Chromodomain Interactions with Methylated Histone Tails; Potency, µM (series often up to 114 µM), actives largely listed as inhibitors; actives 0.56% (n = 390,000); AlphaScreen HP1-beta / biotin-H3K9me3 peptide binding; further: nearly all actives have a fitted effect of over 70% in size
Target sequence (P83916 whole entry, looked up): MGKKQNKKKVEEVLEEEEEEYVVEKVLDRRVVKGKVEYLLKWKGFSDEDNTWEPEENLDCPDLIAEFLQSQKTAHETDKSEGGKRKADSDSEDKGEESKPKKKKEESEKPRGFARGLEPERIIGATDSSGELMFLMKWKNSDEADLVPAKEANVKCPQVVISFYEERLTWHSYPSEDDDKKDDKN
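Compound inhibition of the preformed complex between 50 nM HP1-beta and 50 nM biotinylated H3K9me3 peptide was read by AlphaScreen. Buffer was PBS pH 7.4 with 0.01% Tween-20. Incubations ran 30 min at room temperature, with 10 ug/mL donor/acceptor beads.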
VDR inhibitor – Inhibitors of the vitamin D receptor (VDR): qHTS; Vitamin D3 receptor (Homo sapiens), P11473; VDR-SRC2-3 peptide fluorescence polarization, 2 h; Potency, µM, actives largely listed as inhibitors; actives 0.93% (n = 400,000); AID 504847, 2011
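Fluorescence polarization assay of small-molecule disruption of VDR binding to coregulator peptide SRC2-3. Compounds and controls pin-transferred, then read after 2 h incubation at ambient room temperature.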
L3MBTL1 block – qHTS Assay for the Inhibitors of L3MBTL1. Lethal(3)malignant brain tumor-like protein 1 (Homo sapiens), Q9Y468. AlphaScreen L3MBTL1–H3K9me1 peptide binding. Potency, µM (series often up to 57.1 µM), usual class: inhibitors. actives 0.66% (n = 230,000). AID 485360, 2010; further: nearly all actives have a fitted effect of over 60% in size
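First, the protein-peptide complex forms for 30 min at room temperature (L3MBTL1 50 nM, biotinylated H3K9me1 peptide 75 nM). Next, compounds are pin-transferred and incubated 30 min. Finally, AlphaScreen beads are added and read after 30 min.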
PLK1 PBD inh – qHTS for Inhibitors of PLK1-PDB (polo-like kinase 1 - polo-box domain): Primary Screen. Serine/threonine-protein kinase PLK1 (Homo sapiens), P53350. Potency, µM, hits mostly inhibitors. actives 2.8% (n = 360,000). Plk1 PBD binding of FITC phosphopeptide, fluorescence polarization; further: series mostly up to about 57 µM; nearly all actives have a fitted effect of over 65% in size
JMJD2A Tudor – qHTS Assay for Inhibitors of JMJD2A-Tudor Domain | Potency, µM (series often up to 114 µM), actives largely listed as inhibitors | actives 4.4% (n = 390,000) | AlphaScreen JMJD2A-Tudor / H3K4me3 peptide binding | AID 504339, 2011 | Lysine-specific demethylase 4A (Homo sapiens), O75164; further: nearly all actives have a fitted effect of over 50% in size
BAZ2B inh – qHTS Assay for Inhibitors of BAZ2B | Bromodomain adjacent to zinc finger domain protein 2B (Homo sapiens), Q9UIF8 | AlphaScreen BAZ2B-H3K14Ac peptide displacement | Potency, µM (series often up to 114 µM), actives largely listed as inhibitors | actives 4.4% (n = 360,000) | AID 504333, 2011; further: nearly all actives have a fitted effect of over 60% in size
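AlphaScreen displacement: compounds (up to 110uM) incubated 30 min at room temperature with a preformed 50 nM BAZ2B/50 nM biotinylated H3K14Ac peptide complex in PBS pH 7.4 with Tween-20. Donor and acceptor beads at 10 ug/mL final added, 20 min light-protected before reading.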
Large screens that a line does not name were inactive. The list is not random: actives were taken first. Their share in the collection is about 6.9%. The call rests on the fitted dose curve; in most records, active means well fitted curve in the direction sought with a large enough effect; inconclusive means small, poorly fitted or top-dose-only effect, or another doubt; inactive means no such curve, though single readings can be large; an effect the other way counts as inactive or inconclusive.

CC(C)OC(=O)CSc1nc(-c2ccc(F)cc2)nc2ccc(F)cc12	none
COc1ccc(/C=N\Nc2ccccc2[N+](=O)[O-])c(C(=O)O)c1OC	L3MBTL1 block inconclusive, BAZ2B inh inconclusive
O=C(/C=C\c1ccccc1)Oc1cccc2cccnc12	L3MBTL1 block inconclusive, BAZ2B inh 40µM
Cc1ccc(N(CC(=O)NCc2ccc(F)cc2)C(=O)CCC(=O)Nc2ccccn2)cc1C	VDR inhibitor inconclusive, PLK1 PBD inh inconclusive, JMJD2A Tudor 79µM (no result: L3MBTL1 block)
Cc1cc(C)nc(SCC(=O)Oc2ccc3oc(=O)cc(C)c3c2)n1	PLK1 PBD inh 26.7µM
CCS(=O)(=O)NCCc1sc2nc(-c3ccc(OC)cc3)nn2c1C	none (no result: L3MBTL1 block, PLK1 PBD inh)
CC1CCCC(NCC(O)COC(c2ccc(F)cc2)c2ccc(F)cc2)C1C (stereo not drawn)	HP1b chromo inh inconclusive, JMJD2A Tudor 1µM, BAZ2B inh inconclusive
O=C(CSc1n[nH]c(-c2ccncc2)n1)Nc1ccccc1	none (no result: L3MBTL1 block)
C#CCOCCOCCOCCNc1nc(N2CCN(C(=O)[C@H](C)n3cc(CCCN=C(N)N)nn3)CC2)nc(N2CCN(C(=O)[C@H](Cc3ccc(O)cc3)n3cc(CCO)nn3)CC2)n1	BAZ2B inh inconclusive (no result: HP1b chromo inh, VDR inhibitor, PLK1 PBD inh, JMJD2A Tudor)
O=C(O)C1C(c2ccccc2)c2ccccc2C(O)C1CO (stereo not drawn)	none (no result: L3MBTL1 block, BAZ2B inh)
O=C(COC(=O)/C=C/c1ccccc1Cl)NCCNC(=O)COC(=O)/C=C/c1ccccc1Cl	none (no result: L3MBTL1 block)
FC(F)(F)c1ccccc1/C=N/n1c(COc2ccccc2)n[nH]c1=S	HP1b chromo inh inconclusive, PLK1 PBD inh 30µM, JMJD2A Tudor inconclusive, BAZ2B inh inconclusive (no result: L3MBTL1 block)
CCN(Cc1ccccc1)c1ccc(/C=N/NC(=S)NC(C)C)cc1	BAZ2B inh inconclusive
Fc1ccccc1C1c2[nH]c3ccccc3c2CCN1Cc1cccn1-c1ncccn1 (stereo not drawn)	HP1b chromo inh inconclusive, JMJD2A Tudor inconclusive, BAZ2B inh 32µM
O=C(CCS(=O)(=O)c1ccc(Br)cc1)Nc1ccc(Br)cc1F	L3MBTL1 block inconclusive, BAZ2B inh 50.1µM
CN1C(=O)/C(=C/c2ccccc2OCc2ccc(F)cc2)N(C)C1=S	none
COc1ccc(C(NC(C)=O)c2ccc3cccnc3c2O)c(OC)c1 (stereo not drawn)	L3MBTL1 block inconclusive, JMJD2A Tudor 79µM, BAZ2B inh 28µM
CN(C)CCCNC(=O)c1ccc(/C=N/O)nc1	JMJD2A Tudor 1.4µM
COc1ccc(CN2CCC[C@]3(N[C@H](c4ccc(OC)cc4)[C@@H]4C(=O)N(C)C(=O)[C@@H]43)C2=O)cc1	none (no result: HP1b chromo inh, VDR inhibitor, L3MBTL1 block, JMJD2A Tudor, BAZ2B inh)
CCc1c(C)[nH]c2c1C(=O)[C@H](CN1CCOCC1)CC2	none (no result: HP1b chromo inh, L3MBTL1 block, PLK1 PBD inh, JMJD2A Tudor, BAZ2B inh)
